Experimental data as given in PubChem BioAssay AID1626 (SRMLSC, 2009).
About 2,000 (0.91%) of roughly 220,000 compounds were called active. Roughly 2% stayed inconclusive and do not appear here. The list is a sample of the results. Entries with a potency or affinity are not part of this list. Unmarked numbers belong to inactive results. Rule as the data show it: inconclusive = inhibition above about 80% without an active follow-up result; inactive = below that; test concentration not stated here.

Assay: M. tuberculosis H37Rv growth inhibitors, H37Rv strain (AID 1626);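 also: bacteria incubated seven days before Alamar blue readout; 0% = bacteria only wells and 100% = bacteria with antibiotic wells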
Conditions: hits give high values, concentration not given here
In the case of O=C(NCC1CCCO1)c1cc(C(=O)c2ccc(Cl)cc2Cl)c[nH]1 (stereo not drawn), the inhibition is reported as 2.36%. Molecule COCCCNC(=S)Nc1ccc(C)cc1 has an inhibition of -3.56%. With COc1ccc(C(CCN2CCCC(C)C2)c2c(OC)cc(OC)c3c2OC(=O)CC3c2cc(OC)c(OC)c(OC)c2)cc1 (stereo not drawn) the inhibition was -7.36%. For CCCCCc1cc(=O)oc2c(C(CCN3CCN(c4ccccc4)CC3)c3ccc4c(c3)OCO4)c(OC)cc(OC)c12 (stereo not drawn), the inhibition was 22.5%. With CCCCCc1cc(=O)oc2c(C(CCN3CCN(c4ccccc4)CC3)c3ccc(N(C)C)cc3)c(OC)cc(OC)c12 (stereo not drawn) the inhibition was 12.8%. With COc1cc(OC)c2ccc(=O)oc2c1C(CCN1CCCC(C)C1)c1ccc(N(C)C)cc1 (stereo not drawn) the inhibition was -10.1%. COc1ccc(C(CCN2CCOCC2)c2c(OC)cc(OC)c3c(C)cc(=O)oc23)cc1 (stereo not drawn) showed an inhibition of -3.23%. In the case of COc1ccc(C(CCN2CCCC(C)C2)c2c(OC)cc(OC)c3c(C)cc(=O)oc23)cc1 (stereo not drawn), the inhibition is reported as 1.05%. Work on COc1cc(OC)c2ccc(=O)oc2c1C(CCN1CCCC1)c1ccc(N(C)C)cc1 (stereo not drawn) yielded an inhibition of -8.24%. For COc1cc(OC)c2c(C)cc(=O)oc2c1C(CCN1CCOCC1)c1ccc(N(C)C)cc1 (stereo not drawn), the inhibition was -12.1%. In the case of N/C(=N/OC(=O)c1ccccc1F)c1nonc1N, the inhibition is reported as 1.17%. In the case of S=C(NCC1CCCO1)N1CCN(Cc2ccccc2Cl)CC1 (stereo not drawn), the inhibition is reported as -6.51%. CCOC(=O)c1cnn(CCOC(=O)c2ccccc2F)c1NC(=O)c1ccccc1F showed an inhibition of -4.26%. With Clc1ccc(-c2c(C3=NCCCN3)nnn2-c2ccc(Cl)cc2)cc1 the inhibition was 2.74%. Molecule Cc1cc(=O)[nH]c(SCc2nc3ccccc3n2Cc2ccccc2)n1 has an inhibition of -7.65%. Molecule Cc1ccc(C(=O)Cn2nnc(-c3cccs3)n2)cc1 has an inhibition of -5.53%. In the case of CCN1CCN(Cc2ccc(NC(=O)c3ccc(C)c(NC(=O)c4cccc5[nH]ccc45)c3)cc2C(F)(F)F)CC1, the inhibition is reported as -5.49%. Molecule CCN1CCN(Cc2ccc(NC(=O)c3ccc(C)c(NC(=O)N4CCNC4=O)c3)cc2C(F)(F)F)CC1 has an inhibition of -4.19%. With CCN1CCN(Cc2ccc(NC(=O)c3ccc(C)c(NC(=O)c4nccn4C)c3)cc2C(F)(F)F)CC1 the inhibition was 2%. With CCN1CCN(Cc2ccc(NC(=O)c3ccc(C)c(NC(=O)c4ccno4)c3)cc2C(F)(F)F)CC1 the inhibition was 1.48%. Molecule Cc1ccc(S(=O)(=O)N2CCOCC2)cc1NC(=O)CN1CCC(Cc2ccccc2)CC1 has an inhibition of 9.42%. Molecule CC(=O)OCC(=O)c1c[nH]c2ccccc12 has an inhibition of -1.25%. In the case of Cc1cc(C(=O)OCC(=O)N2CC(C)CC(C)C2)c(C)o1 (stereo not drawn), the inhibition is reported as -6.8%. With CC1CCN(C(=O)COC(=O)c2cc(Cl)cc(Cl)c2N)CC1 the inhibition was -13.4%. COc1cccc(C(=O)OCC(=O)c2c[nH]c3ccccc23)c1O gave an inhibition of 7.28%. With COc1cc2ccccc2cc1C(=O)OCC(=O)N1CCOCC1 the inhibition was -12.6%. CCOC(=O)c1c(C)[nH]c(C)c1C(=O)COC(=O)c1cc2ccccc2cc1O gave an inhibition of -1.14%. With CC1CC(C)CN(C(=O)COC(=O)c2ccc[nH]c2=O)C1 (stereo not drawn) the inhibition was -10%. Work on CC(C)(C)C(=O)COC(=O)c1ccccc1O yielded an inhibition of 10.3%. Molecule COc1ccccc1C/C(N)=N/OC(=O)c1ccc(C)c([N+](=O)[O-])c1 has an inhibition of 3.93%. For Cc1nnc(SCC(=O)N2CCN(S(=O)(=O)c3ccc(Cl)cc3)CC2)[nH]c1=O, the inhibition was -6.4%. COc1ccc(C(=O)CSc2nnc(NC(=O)C3CC(=O)N(c4ccccc4C)C3)s2)cc1 (stereo not drawn) gave an inhibition of 2.7%. With O=C(Nc1c(-c2cccs2)nc2ccccn12)c1ccc2ccccc2c1 the inhibition was 0.95%. Molecule CCC(CC)C(=O)Nc1cccc(-c2nc3ccccc3o2)c1 has an inhibition of 0.04%. For CCN(CC)C(=O)CC(c1ccccc1)c1ccco1 (stereo not drawn), the inhibition was -14.2%. In the case of Cc1cc(C)nc(N(C#N)CCOc2ccc(Cl)cc2)n1, the inhibition is reported as -4.66%. Molecule Cn1c(=O)c2c(nc(SCCN3CCCCC3)n2Cc2ccccc2)n(C)c1=O has an inhibition of -2.51%. Work on CC(C)C(NC(=O)c1ccccc1F)C(=O)Nc1ccc2c(c1)OCO2 (stereo not drawn) yielded an inhibition of 1.73%. With CN(C)C(=O)/C(=C\c1cccc(Oc2ccccc2)c1)NC(=O)c1ccccc1 the inhibition was 4.22%. C/C(=N\NC(=O)c1cc(-c2cccnc2)nc2ccccc12)c1ccccc1O showed an inhibition of 2.39%. O=C(COc1ccc(Cl)cc1)OCC(=O)N1CCCC1 showed an inhibition of 0.56%. With O=C(OCC(=O)N1CCCCC1)c1ccccc1SCC(=O)N1CCCCC1 the inhibition was 9.57%. For O=C(COC(=O)c1cc(Br)ccc1Cl)NC1CC1, the inhibition was 26.2%. CCC1CCCCN1C(=O)CCCOc1ccccc1 (stereo not drawn) gave an inhibition of -1.7%. With Cc1cc(C(=O)OCC(=O)N2CCCC2)c2ccccc2n1 the inhibition was -17.2%. CCC1CCCCN1C(=O)COC(=O)c1n[nH]c2ccccc12 (stereo not drawn) showed an inhibition of -3.06%. Molecule O=C(COc1ccc(Cl)cc1)OCC(=O)N1CCCCCC1 has an inhibition of 7.95%. Work on O=C(OCC(=O)N1CCCC1)c1cc(Br)ccc1Cl yielded an inhibition of 7.39%.
